This is a sample that favours compounds with a hit; in the whole collection about 2.2% have one here.
APP transl inh: APP translation inhibition; AID 1285; inhibition, % at 2 µM; actives 0.82% (n = 190,000); SH-SY5Y APP 5'UTR-luciferase reporter, luminescence;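 active = inhibition above a set limit, derived from the sample mean plus 3 SD, cut at about 45% in these data; inconclusive = one replicate passes the limit while the other fails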
Ba/F3 V617F tox: loss of viability in JAK2V617F-driven Ba/F3 cells | Ba/F3 EpoR-JAK2V617F viability, ATP luminescence | inhibition, % at 5.6 µM | actives 1.1% (n = 220,000);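 active = inhibition above the campaign mean plus 3 SD over all tested compounds, cut at about 24% in these data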;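 note: cytokine-independent growth of Ba/F3 cells driven by EpoR plus mutant JAK2; 0% = DMSO-treated cells and 100% = JAK inhibitor I control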
KLF5 inhibitor: kruppel-like factor 5 inhibition | DLD-1 KLF5 promoter-luciferase reporter, luminescence | actives 0.23% (n = 290,000) | inhibition, % at 5 µM;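 active = inhibition above a per-plate limit of that plate's mean compound inhibition plus 3 SD, cut at about 60% in these data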;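 note: 0% = DMSO wells and 100% = LY294002 at 200 µM; higher means less KLF5 promoter-driven luciferase light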
aSyn 5UTR inh: 5' untranslated region of α-synuclein, MLPCN primary screen; alpha-synuclein 5'UTR reporter, inhibitor activity; inhibition, % (tested at 7.5 µM); actives 0.82% (n = 300,000); in the data active = inhibition above about 60%; inconclusive = no clear call, values can overlap the other calls;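 note: H4 neuroglioblastoma cells stably carrying SNCA 5'UTR luciferase fusion; 0% = DMSO wells and 100% = positive control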
IEC-6 cytotox: IEC-6 cytotoxicity, counter-screen for KLF5 inhibitors. actives 0.78% (n = 290,000). inhibition, % at 5 µM. luminescence viability;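 note: 0% = plate median of test compound wells and 100% = cytotoxic reference compound wells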
BaF3 tox: parental Ba/F3 viability inhibition as JAK2V617F counter-screen; inhibition, % at 5.6 µM; actives 1.1% (n = 220,000); CellTiter-Glo ATP luminescence;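 active = inhibition above a per-campaign cutoff, the mean inhibition of all tested compounds plus 3 SD, cut at about 27% in these data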;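 note: 0% = DMSO wells and 100% = JAK Inhibitor I control wells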
IEC-6 cytotox cf: IEC-6 cytotoxicity, confirmation assay. shares compounds with IEC-6 cytotox. IEC-6 rat intestinal epithelial viability, luminescence. inhibition, % at 5 µM. actives 63% (n = 1,900). AID 1907;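 note: 0% = vehicle and 100% = reference cytotoxic drug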
Active calls of the source: *; ? = inconclusive; · = no result given. Cut-off read from the data, not from the text of the source, unless noted: active = inhibition above about 22%; inactive = the rest.

SMILES | APP transl inh | Ba/F3 V617F tox | KLF5 inhibitor | aSyn 5UTR inh | IEC-6 cytotox | BaF3 tox | IEC-6 cytotox cf
COc1nc(OC)nc(Oc2ccc(Cl)cc2[N+](=O)[O-])n1 | 5 | -7 | -29 | -36 | 0 | -5 | ·
NC(=O)CSc1nc2ccccc2c(=O)n1CCc1ccccc1 | · | · | -17 | -17 | 5 | · | ·
Cc1cccc(N2CCN(C(=O)c3c(-c4ccccc4)noc3C)CC2)c1C | · | · | 61 | 65* | 72* | · | 45*
CCOC(=O)C1CCCN(C(=O)c2ccc3nc(-c4cccc(OC)c4)oc3c2)C1 (configuration not stated) | · | · | -51 | -30 | 30* | · | 15
O=C(CCCOc1ccc(Cl)cc1)N1CCCCC1 | -10 | 3 | -57 | -51 | -2 | 5 | ·
CN(Cc1ccccc1)Cc1nc2c(c(=O)n(C)c(=O)n2C)n1CCc1ccccc1 | -1 | -4 | -1 | -12 | 0 | 1 | ·
COc1ccc(C(=O)CC(=O)C(=O)Nc2ccccc2C(F)(F)F)cc1 | · | · | 6 | -25 | 1 | · | ·
COc1ccc(C#Cc2ccc3c(=O)c4ccccc4n(C)c3c2)cc1 | · | · | -14 | -53 | 0 | · | ·
Cn1cnc(S(=O)(=O)N2CCN(c3ccc(F)cc3)CC2)c1 | · | -5 | 2 | -8 | 3 | 0 | ·
CC(C)(C)NC(=O)CN(Cc1ccc2c(c1)OCO2)C(=O)CNS(=O)(=O)c1ccc(F)cc1 | · | · | -1 | -8 | 3 | · | ·
N#CC1=C(N)Oc2cc(N)ccc2C1c1cccc(Br)c1 (configuration not stated) | · | · | 61 | 119* | 81* | · | 54*
CCOc1ncccc1C(=O)N1CCN(C(=O)c2ccccc2)CC1 | -5 | -6 | -28 | -10 | -4 | 0 | ·
Cc1cc2nc(C3CCN(Cc4nnnn4Cc4ccccc4)CC3)[nH]c2cc1C | 40 | 72* | 23 | 74* | 72* | 68* | 52*
CCOc1ccccc1N1CC(O)=C(c2nc3ccccc3s2)C1=N | 92* | 83* | 57 | 54 | 56* | 77* | 60*
C=CCNC(=S)NNC(=O)c1ccc(OCCC)cc1 | 0 | -2 | -6 | 7 | 0 | 6 | ·
COc1ccc(C(=O)n2c(-c3ccco3)nc3ccccc32)cc1 | 50* | 10 | 25 | -100 | 48* | 8 | 36*
CCCCN1CN(Cc2ccco2)CNC1=S | 15 | 2 | -9 | -2 | 1 | 5 | ·
Cc1cccc(NC(=O)c2ccc(N3C(=O)C4C5C=CC(C6CC56)C4C3=O)cc2)c1 (configuration not stated) | · | · | -34 | 38 | 23* | · | 12
N#Cc1c(-c2cccs2)cc(-c2cccs2)[nH]c1=O | · | -3 | -15 | 0 | -2 | -2 | ·
S=C(c1ccc(-c2ccc(Cl)cc2)o1)N1CCCCC1 | -184 | -1 | -165 | -150 | -4 | 0 | ·
O=C(C1CCCC1)N1CCC(CC2CC(c3ccc(Cl)cc3)=NO2)(C(=O)NCC2CCCCC2)CC1 (configuration not stated) | · | · | 0 | 1 | 3 | · | ·
CCOC(=O)c1nnn(-c2nonc2N)c1CNc1ccccc1 | -26 | 2 | 0 | 11 | 4 | 6 | ·
CCOC(=O)c1ccc(CC2S/C(=C(\C#N)C(C)=O)NC2=O)cc1 (configuration not stated) | 12 | -1 | -6 | -8 | -3 | 4 | ·
O=C(Nc1ccncc1)C1CCCN(S(=O)(=O)c2cccc3cccnc23)C1 (configuration not stated) | 76* | 85* | 47 | 27 | 56* | 70* | 46*
CCN(CC)c1nc2c(c(=O)[nH]c(=O)n2C)n1CCOc1ccccc1 | · | · | -26 | 7 | 3 | · | ·
SMILES | APP transl inh | Ba/F3 V617F tox | KLF5 inhibitor | aSyn 5UTR inh | IEC-6 cytotox | BaF3 tox | IEC-6 cytotox cf
N#Cc1cccc(NC(=O)C2SC(=Nc3ccccc3)C(C(=O)N3CCOCC3)=C2N)c1 (configuration not stated) | -8 | -4 | -6 | -25 | -6 | 1 | ·
Cc1cc(Br)cc2c(C(=O)Nc3c(C)n(C)n(-c4ccccc4)c3=O)cc(-c3cccs3)nc12 | 6 | -2 | -26 | 39 | -2 | 1 | ·
Cc1nnc(NC(=O)c2nc(S(=O)(=O)Cc3ccccc3C)ncc2Cl)s1 | · | · | 19 | -39 | 69* | · | 17
O=C(Cc1ccc(Cl)cc1)Nc1cc(S(=O)(=O)N2CCOCC2)ccc1N1CCCC1 | 20 | 1 | -4 | 10 | -7 | -2 | ·
Cn1c(=O)c2c(nc(NCc3cccnc3)n2Cc2cccc(C(F)(F)F)c2)n(C)c1=O | -11 | 53* | 9 | 10 | 25* | 53* | 25*
COc1ccccc1N1CCN(Cc2nc(N)nc(Nc3ccc(C)c(Cl)c3)n2)CC1 | -11 | 18 | -6 | 50 | 8 | 7 | ·
CCS(=O)(=O)c1ncc(Cl)c(C(=O)Nc2ccc(S(=O)(=O)N3CCCC(C)C3)cc2)n1 (configuration not stated) | · | · | 55 | 72* | 101* | · | 4
O=C(Nc1cccc2ncccc12)c1ccc([N+](=O)[O-])o1 | · | · | -2 | -169 | 98* | · | 24*
COc1cccc2sc(Nc3nc(-c4ccccn4)cs3)nc12 | 84* | 51* | 25 | 52 | 89* | 53* | 96*
CCOc1ccc(N2Cc3ccccc3C2)cc1 | -105 | -2 | -70 | -120 | -4 | -3 | ·
COc1cccc2sc(Nc3nnc(-c4ccc(F)cc4)o3)nc12 | -10 | -1 | -15 | 5 | -2 | 3 | ·
N#Cc1c(NC(=O)/C=C/c2ccco2)sc2c1CCCC2 | 93* | 91* | 49 | 26 | 93* | 90* | 78*
CCCCSCCCNC(=O)c1cn(CC)c2ccc(S(=O)(=O)N3CCOCC3)cc2c1=O | · | · | -7 | 1 | -1 | · | ·
N#Cc1nccnc1S(=O)(=O)c1cccs1 | · | 92* | -10 | -48 | 40* | 35* | 82*
O=C(NCCc1ccccc1)C1CCN(S(=O)(=O)N2CCOCC2)CC1 | · | · | -50 | 4 | 2 | · | ·
COc1ccc(C(=O)NCC(=O)c2ccccc2)cc1 | · | · | -129 | -102 | -6 | · | ·
COc1ccc(N2CCN(CCCn3c(=S)[nH]c4ncccc4c3=O)CC2)cc1 | 1 | 0 | -2 | 25 | 30* | 5 | 19
COC(=O)c1ccc(NC(=O)C(=O)c2c[nH]c3ccccc23)cc1 | · | · | -84 | -93 | 0 | · | ·
Cc1cccc(/C=C(\c2nc3ccccc3[nH]2)S(=O)(=O)c2ccccc2)c1 | 12 | 1 | -7 | -118 | 25* | 5 | 32*
COCCOC(=O)c1[nH]c2c(c1C)C(=O)CC(c1ccc(OC)c(OC)c1)C2 (configuration not stated) | · | · | -27 | -2 | 2 | · | ·
CCOc1ccc(C)cc1S(=O)(=O)n1cnc2ccccc21 | · | · | 56 | -9 | 51* | · | 29*
FC(F)(F)c1cc(-c2cccs2)nc(-n2cc(Br)cn2)n1 | · | -4 | -14 | -11 | 2 | 0 | ·
S=c1nc(NCCc2ccccc2Cl)c2ccccc2[nH]1 | · | · | -155 | -114 | 24* | · | 14
Cc1ccc(N2C(=O)C3CCC(C)(C2=O)C3(C)C)cc1C (configuration not stated) | -10 | 2 | 9 | 11 | 1 | 3 | ·
COc1cc(/C=N/NC(=O)CC#N)cc(Br)c1O | -6 | -4 | 9 | -4 | 37* | 0 | -6

Screening results from PubChem BioAssay.
